Screening data: PubChem, several laboratories
CYP2C19 inhib: human CYP2C19 inhibition | P33261 | CYP2C19 Supersomes, luciferin-H EGE luminescence, 30 min | inhibition, % at 5 µM | 96,000 compounds, 21% hits | AID 778;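 active = CYP2C19 inhibition above a set limit at 5 µM in the primary screen, cut at about 50% in these data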;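 note: plate controls were negative control wells for no effect and 2.5 mM tranylcypromine positive control for full effect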
Target sequence (P33261 whole entry, looked up): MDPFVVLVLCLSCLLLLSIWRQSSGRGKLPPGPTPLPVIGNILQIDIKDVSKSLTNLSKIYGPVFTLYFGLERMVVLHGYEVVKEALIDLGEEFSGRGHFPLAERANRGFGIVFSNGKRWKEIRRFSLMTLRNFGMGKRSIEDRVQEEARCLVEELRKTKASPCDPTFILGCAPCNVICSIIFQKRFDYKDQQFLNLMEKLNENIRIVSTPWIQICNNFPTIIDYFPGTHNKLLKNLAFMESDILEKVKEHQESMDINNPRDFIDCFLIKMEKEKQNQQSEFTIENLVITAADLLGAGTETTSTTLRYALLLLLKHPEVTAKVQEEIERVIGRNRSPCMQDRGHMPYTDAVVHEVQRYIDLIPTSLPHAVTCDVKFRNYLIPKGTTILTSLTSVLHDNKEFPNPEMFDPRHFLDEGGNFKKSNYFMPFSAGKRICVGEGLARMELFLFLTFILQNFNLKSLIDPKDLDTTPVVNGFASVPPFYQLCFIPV
CYP2C19 activ: increases human CYP2C19 enzyme activity | 96,000 tested, under 10 active | recombinant CYP2C19, luciferin-H EGE luminescence; stronger effect = higher value; 0 = fully inhibited enzyme, 1 = untreated enzyme | P33261 | activation factor at 5 µM;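 active = activation factor of at least 2 at 5 µM in the primary screen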;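 note: 0 = wells with 2.5 mM tranylcypromine and 1 = vehicle-only wells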
CYP2C9 activ: activators of human CYP2C9. recombinant CYP2C9, luciferin-H conversion, luminescence; stronger effect = higher value; factor 1 = untreated enzyme, 0 = blocked. AID 1024. P11712. 96,000 compounds, 1.4% hits. activation factor at 5 µM;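 active = activation factor of 2 or more for CYP2C9 at a 5 µM dose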;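 note: 0 = sulfaphenazole-blocked wells and 1 = vehicle-only wells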
sEH inhibitor: inhibitors of human soluble epoxide hydrolase; P34913; recombinant human sEH enzymatic activity assay; inhibition, % at 2 µM; 91,000 compounds, 0.34% hits; in the data active = inhibition above about 80%
CYP2C9 inhib: blocks human cytochrome P450 2C9; P11712; 96,000 compounds, 20% hits; CYP2C9 Supersomes, luciferin-H conversion, luminescence; AID 777; inhibition, % at 5 µM;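 active = blocking of liver enzyme CYP2C9 beyond about 50% at 5 µM, limit read from the data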
sEH act: increases human soluble epoxide hydrolase activity; activation, % at 2 µM; P34913; purified human sEH enzymatic activity, activator screen; 91,000 compounds, 0.04% hits; in the data active = activation above about 37%
Numbers without * were called inactive; . = not tested or not shown. Hits are enriched below; roughly 27% of the tested compounds scored in any of these assays.

SMILES | CYP2C19 inhib | CYP2C19 activ | CYP2C9 activ | sEH inhibitor | CYP2C9 inhib | sEH act
O=C(CCCC(=O)N(CC(=O)NC1CCCCC1)Cc1ccc2c(c1)OCO2)Nc1ccccn1 | 65* | 0.4 | 0.4 | -12 | 64* | 16
CCOc1ccc(C(=O)OCC(=O)NCc2ccco2)cc1OCC | 70* | 0.3 | 1.1 | -9 | -6 | 10
Cc1cc(=O)oc2c1ccc1oc(/C(=N/O)c3ccccc3)c(C)c12 | 6 | 0.9 | 0.4 | -5 | 60* | 7
CC1(C)CC2(CCO1)OC(=O)CC2C(=O)NCc1ccccc1 (stereo unspecified) | 9 | 0.9 | 1 | 4 | -4 | -4
Cc1ccc2c(c1)c1c3n2CCN(C(=O)C2CC2)C3CCC1 (stereo unspecified) | 42 | 0.6 | 0.5 | 11 | 50* | -12
COC(=O)CSc1ccc2c(N)c(C(=O)OC)sc2c1 | 39 | 0.6 | 0.7 | . | 33 | .
Cc1cccnc1NC(=O)C1CCN(S(=O)(=O)c2ccc3c(c2)CCC(=O)N3)CC1 | 6 | 0.9 | 0.7 | -12 | 26 | 10
COCCN(C(=O)CNC(=O)c1ccco1)C(C(=O)NC1CCCC1)c1cccs1 (stereo unspecified) | . | . | . | 15 | . | -14
COc1ccc(NC(=O)c2ccco2)cc1NC(=O)c1ccco1 | -1 | 1 | 0.9 | . | 6 | .
Cn1c(=O)oc2cc(S(=O)(=O)N3CCCC(C(=O)N4CCc5ccccc5C4)C3)ccc21 (stereo unspecified) | 91* | 0.1 | 0.5 | -12 | 48 | 9
COc1ccc(CCNC(=O)C2CCCN2C(=O)Nc2cccc(C(C)=O)c2)cc1OC (stereo unspecified) | -2 | 1 | 1.1 | . | -13 | .
O=C(Nc1cccc(Cl)c1)ON=C1c2ccccc2-c2ccccc21 | 11 | 0.9 | 0.4 | 10 | 63* | -9
Cc1nn(Cc2ccccc2)c(Cl)c1C(=O)OCc1nnc(-c2ccccc2)o1 | 92* | 0.1 | 0.1 | 11 | 86* | -12
O=C1CC(C(=O)O)S/C(=N\NC(=O)c2ccccc2)N1 (stereo unspecified) | 2 | 1 | 1 | 13 | 3 | -13
CCCC(=O)Nc1cc(-c2nnc(OC)c3ccccc23)ccc1N1CCOCC1 | . | . | . | 6 | . | -4
COc1cccc(N2C(=O)N(c3ccccc3Cl)C3CS(=O)(=O)CC32)c1 (stereo unspecified) | 44 | 0.6 | 0.7 | 4 | 26 | -9
COc1ccc(-c2nnc(SCC(=O)Oc3ccc(C)cc3)o2)cc1 | . | . | . | 0 | . | 1
CCc1ccc(NC(=O)CSc2nnc(SCC(=O)Nc3ccc(CC)cc3)n2N)cc1 | -7 | 1.1 | 0.4 | 2 | 62* | -4
N#CCSc1nnc(COc2cccc3ccccc23)n1-c1cccc(Cl)c1 | -5 | 1.1 | 1.1 | 0 | -14 | -1
COc1cc(C2C(C(=O)c3cccs3)=C(O)C(=O)N2Cc2ccco2)cc(OC)c1OC (stereo unspecified) | -2 | 1 | 0.8 | 2 | 22 | -2
COc1ccccc1-c1noc(-c2ccccc2C(=O)Nc2ccccc2)n1 | -9 | 1.1 | 1 | -6 | 4 | 8
C=CCOc1cccc(C2c3c(oc4ccccc4c3=O)C(=O)N2c2ccccn2)c1 (stereo unspecified) | 38 | 0.6 | 0.6 | -3 | 38 | 7
CSc1nc(Oc2ccc3ccccc3c2)c2sccc2n1 | 20 | 0.8 | 0.1 | -8 | 87* | 10
CCCc1c(C)[nH]c2ccc(NC(C)=O)cc2c1=O | 6 | 0.9 | 0.6 | -11 | 43 | 11
COc1ccc(CNC(=O)CCc2nc(-c3ccccc3F)no2)c(OC)c1 | 74* | 0.3 | 0.4 | 13 | 57* | -13
CCOc1ccccc1C1CC(=O)NC2=C1C(=O)CC(C)(C)C2 (stereo unspecified) | 21 | 0.8 | 0.9 | 0 | 13 | 0
NC(=O)c1c(NC(=O)CSc2nnc(Cc3ccccc3)n2Cc2ccco2)sc2c1CCC2 | 25 | 0.8 | 0.4 | 16 | 64* | -16
CCN(CCNc1ccc(Cl)cc1[N+](=O)[O-])C(=O)c1cc([N+](=O)[O-])c(N(C)C)cc1OC | 76* | 0.2 | 0.2 | -14 | 80* | 11
O=c1c2c(nc(NCCO)n1CC1CCCCC1)-c1ccccc1CC21CCCC1 | 93* | 0.1 | 0 | -7 | 100* | 6
CC1(C)Cc2c(C#N)c(SCC(=O)c3ccccc3)nc(N3CCOCC3)c2CO1 | 62* | 0.4 | 0.1 | -9 | 92* | 9
